NPC1 prom act – activates the NPC1 promoter; Huh7 NPC1 promoter luciferase reporter, 24 h; Potency, µM (highest dose often 9.22 µM), without a hit: top-dose activation, actives largely listed as activators; 2.4% of 320,000 active; further: % of control where 0% means no effect; nearly all actives have a fitted effect of over 60% in size
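Huh7 cells stably carrying NPC1 promoter–luciferase, plated in Opti-MEM with 10% FBS for 2 h, were exposed to compound in DMSO for 24 h at 37 °C; luciferase reagent was added for 10 min and luminescence read.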
SMN2 splice enh – enhancers of SMN2 splice variant expression; HEK293 SMN2-luciferase splicing reporter, luminescence, 30-36 h; Potency, µM (titrated, usually from 46.1 µM), for the others: at the highest dose activity change, positive = activation, most hits filed as activators; 2.8% of 210,000 active; AID 1458; further: % of control where 0% means no effect; nearly all actives have a fitted effect of over 55% in size
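HEK293 cells carry an SMN2 minigene-luciferase reporter in which exon 7 inclusion puts luciferase in frame. Cells were seeded at 2000 cells/well, attached for 10-12 hours, then exposed to compounds for 30-36 hours at 37C before ONE-Glo luminescence.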
Luc counter – Kinase-Glo luciferase inhibition (counter-screen) | Q27757 | Kinase-Glo luciferase, ATP luminescence, 8 min | Potency, µM (top dose mostly 38.3 µM), for the others: at the highest dose activity change, negative = inhibition, most hits filed as inhibitors | 0.28% of 200,000 active | AID 1379; further: on the % scale 0 is the no-effect control and ±100 the full control effect; nearly all actives have a fitted effect of over 60% in size
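Substrate mix (final 50 mM imidazole pH 7.2, 50 mM KCl, 7 mM MgCl2, 10 uM ATP, 0.01% Tween 20, 0.05% BSA) plus pin-tool compound, then Kinase-Glo detection mix; 8 min ambient, luminescence read.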
FLuc counter – firefly luciferase modulation, counter-screen for miR-21 project | P08659 | purified FLuc, Km substrates, luminescence inhibition | Potency, µM (series often up to 57.5 µM), inactives show top-dose activity change, negative = inhibition, most hits filed as inhibitors | 6.9% of 360,000 active;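 further: plate controls were vehicle for no effect and reference inhibitor for full effect; nearly all actives have a fitted effect of over 55% in size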
Target sequence (P08659 whole entry, looked up): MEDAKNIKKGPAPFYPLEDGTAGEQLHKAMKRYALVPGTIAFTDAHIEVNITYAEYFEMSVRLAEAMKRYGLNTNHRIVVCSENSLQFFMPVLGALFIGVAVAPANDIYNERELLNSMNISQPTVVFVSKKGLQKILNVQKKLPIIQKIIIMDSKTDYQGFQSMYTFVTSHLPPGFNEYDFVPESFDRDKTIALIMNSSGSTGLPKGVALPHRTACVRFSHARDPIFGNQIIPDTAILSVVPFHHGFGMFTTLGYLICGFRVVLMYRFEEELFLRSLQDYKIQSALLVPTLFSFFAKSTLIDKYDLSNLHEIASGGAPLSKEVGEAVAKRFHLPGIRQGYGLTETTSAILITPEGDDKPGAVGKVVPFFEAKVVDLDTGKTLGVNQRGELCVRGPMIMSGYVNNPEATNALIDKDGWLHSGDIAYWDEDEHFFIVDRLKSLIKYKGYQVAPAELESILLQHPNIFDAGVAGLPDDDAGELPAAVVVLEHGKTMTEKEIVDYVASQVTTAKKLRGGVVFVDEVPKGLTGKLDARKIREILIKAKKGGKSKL
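Biochemical qHTS of compounds, final roughly 60 µM downward over six points, against 10 nM purified firefly luciferase using Km concentrations of substrates (10 uM D-luciferin, 10 uM ATP) in Tris acetate pH 7.5 buffer; luminescence output.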
Rab9 prom act – activates the Rab9 promoter. AID 485297. 2.8% of 320,000 active. Potency, µM (doses to about 9.22 µM), for inactives: at the top dose activation, negative = inhibition, actives largely listed as activators. Huh7 Rab9 promoter-luciferase reporter, luminescence, 24 h; further: % of control where 0% means no effect; nearly all actives have a fitted effect of over 60% in size
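Huh7 cells stably carrying a Rab9 promoter-luciferase reporter, 1500 cells per well in OP-MEM I with 10% FBS, treated with compound 24 hours at 37C. Luciferase activity read by luminescence after 10 minutes with Amplite reagent.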
ELG1 genotoxic – genotoxicity induction in ELG1-luciferase HEK293T cells | HEK293T ELG1-luciferase reporter, luminescence, 16 h | Potency, µM (doses to about 46 µM), without a hit: at the top dose activity change, positive = activation, hits mostly activators | 1.3% of 330,000 active | AID 504466; further: % of control where 0% means no effect; nearly all actives have a fitted effect of over 60% in size
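DMSO vehicle served as control against compound-treated ELG1-luciferase HEK293T cells; exposure lasted 16 hr at 37 °C and 5% CO2, followed by ONE-Glo luminescence detection after 30 min.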
An asterisk follows results filed as active; u = inconclusive; x = no result given; [ ] = dose if it differs, or a comment. This is a sample that favours compounds with a hit; in the whole collection about 7.5% have one here. The call rests on the fitted dose curve; in most records, active means well fitted curve in the direction sought with a large enough effect; inconclusive means small, poorly fitted or top-dose-only effect, or another doubt; inactive means no such curve, though single readings can be large; an effect the other way counts as inactive or inconclusive. Potency means the concentration at half of the fitted maximal effect.

SMILES	NPC1 prom act	SMN2 splice enh	Luc counter	FLuc counter	Rab9 prom act	ELG1 genotoxic
O=C(CN1C(=O)NC2(CCCC2)C1=O)OCC(=O)c1cccc(Cl)c1	-2.2%	x	x	0.5%	-5.1%	1.5%
O=C(O)Cn1cc(/C=N/NC(=O)c2cc3cc(Br)ccc3o2)c2ccccc21	0.6%	x	x	12µM*	0.7%	1.0%
O=C(N/N=C/c1ccccn1)c1cc([N+](=O)[O-])cc([N+](=O)[O-])c1	-2.6%	-3.7%	3.6%	-7.8%	-1.7%	6.3%
C[C@@H](O)CCC[C@H](O)/C=C/[C@H]1[C@H](O)CC(=O)[C@@H]1C/C=C\CCCC(=O)O	x	1.8%	1.0%	x	x	x
O=S1(=O)CC/C(=N\Nc2ccccc2)c2ccsc21	1.0%	-10.8%	0.7%	u	-0.8%	6.9%
c1ccc(C2=Nc3ccccc3OC2)cc1	u	12.6%	-29.4%	3.01µM*	3.55µM*	7.0%
COc1cc(-c2nnc(SCC(=O)c3ccc(C)cc3)o2)cc(OC)c1OC	1.7%	-9.1%	0.4%	5.8%	-2.6%	-18.4%
O=C(NC1CCCCCCC1)c1ccc(F)cc1	1.41µM*	x	x	12µM*	1.41µM*	10.3µM*
COc1ccc(/C(C)=N/NC(=O)c2ccc(NS(=O)(=O)c3cccs3)cc2)cc1	2.4%	x	x	21.3µM*	-2.9%	1.8%
COc1ccccc1CNC(=O)c1ccc(Br)o1	-2.5%	-24.7%	3.1%[39.9 µM]	-5.1%	-11.3%	3.4%
COc1ccc2c(c1)c1c(c(=O)n(Cc3ccccc3)c(=O)n1CC(=O)Nc1ccc(C)cc1C)n2C	x	x	x	-0.4%	x	x
Cn1cnc(S(=O)(=O)Nc2ccccc2C(=O)NCC2CC2)c1	-2.5%	x	x	-1.4%	0.1%	0.0%
Cc1ccc(-n2ncc3c(NCc4ccco4)ncnc32)cc1C	2.82µM*	15.8µM*	-2.6%	13.5µM*	3.55µM*	u
CC(=O)c1c(C)[nH]c(C(=O)NCCc2ccccc2)c1C	2.51µM*	11.2µM*	-5.0%	10.7µM*	1.26µM*	u
COc1ccc(NC(=O)Nc2cccs2)cc1Cl	u	x	x	8.49µM*	u	u
Nc1nonc1C(=O)N/N=C/c1ccc(-c2ccc(Cl)c(C(=O)O)c2)o1	-0.8%	13.7%	1.1%	u	-3.0%	-5.9%
O=C(Nc1ccccc1)N1CC=C(c2ccccc2)CC1	2.24µM*	12.6µM*	1.0%	4.78µM*	1.58µM*	2.59µM*
O=C(N/N=C/c1ccccn1)c1ccc(N/N=C/c2ccccn2)cc1	22.7%	14.1µM*	-5.8%	2.39µM*	2.24µM*	-3.2%
CC(C)(C)n1ncc2c(=O)n(CC(=O)OCc3ccccc3)cnc21	u	3.7%	u	0.0849µM*	1.41µM*	u
CC(=O)Nc1ccc(-c2csc(Nc3ccc(S(N)(=O)=O)cc3)n2)cc1	-11.9%	6.6%	0.2%	-3.4%	-4.2%	4.8%
C(=N\N=C\c1cccs1)/c1cccs1	u	u	-16.9%	2.13µM*	2µM*	5.5%
O=C(N/N=C/c1ccccn1)c1cccc([N+](=O)[O-])c1	-5.1%	10.5%	-0.2%	-17.0%	3.8%	u
CC(C)OCCCNC(=O)c1cc(-c2cccnc2)nc2ccccc12	-4.0%	x	x	-0.5%	-2.0%	-9.2%
Cc1cc(C)c2c(N)c(C(=O)N/N=C/c3cccs3)sc2n1	1.78µM*	x	x	u	1.58µM*	u
CCOC(=O)Cc1csc(NC(=O)c2sc3nc4c(C)cc(C)cc4cc3c2N)n1	18.1%	22.4µM*	0.9%	u	22.3%	u
SMILES	NPC1 prom act	SMN2 splice enh	Luc counter	FLuc counter	Rab9 prom act	ELG1 genotoxic
O=C(O)c1ccccc1C(=O)Nc1ccc(Oc2ccccc2)cc1	-0.3%	x	x	26.9µM*	1.3%	1.2%
Cc1cc(C)c(C(=O)CSc2nnc(N)s2)cc1C	23.3%	x	x	-18.5%	14.9%	8.6%
CCOc1cc(/C=N/O)cc(Br)c1OCC	-5.6%	-39.7%	1.0%	0.8%	0.8%	-1.0%
N#Cc1ccc(N[C@@H]2CCN3C(=O)c4ccccc4[C@@H]3C[C@H]2O)cc1	x	x	x	x	x	-0.3%
COc1ccc(N2CCN(C(=O)c3cnn(-c4ccc(OC)cc4)c3C3CCN(C(=O)OC(C)(C)C)CC3)CC2)cc1	x	x	x	-1.9%	x	x
O=C(NC1CCOC1)c1cc(COc2cccc(C(F)(F)F)c2)on1 (centres undefined)	0.1%	x	x	23.9µM*	u	u
O=C(O)CSc1ccc(NC(=O)Nc2ccccc2F)cc1	-1.6%	x	x	12µM*	2.1%	2.3%
CCn1c(SCC(=O)Nc2ccc(N3CCOCC3)cc2)nnc1-c1ccc(OC)cc1	-2.4%	-12.3%	-2.7%	15.1µM*	-2.7%	-5.7%
Nc1[nH]n2c(=O)cc(-c3ccccc3)nc2c1N=Nc1ccccc1	-10.9%	-90.9%	0.4%	16.9µM*	-22.5%	-5.4%
CCCOc1ncnc2c1[nH]c1ccccc12	18.9%	-60.3%	-4.1%	16.9µM*	-4.3%	-0.5%
O=C(NCCN1CCCC1)c1ccc(-n2c(=O)c(=O)[nH]c3ccccc32)cc1	x	x	-2.6%	x	x	x
COc1ccc(/C=C2\SC(=O)N(CCNC(=O)CN3C(=O)NC4(CCCC4)C3=O)C2=O)cc1	10.6%	x	x	3.0%	23.6%	3.6%
Cc1c(-c2ccc(Cl)cc2)c(=O)oc2c(CN3CCN(CCO)CC3)c(O)ccc12	x	x	x	-7.3%	x	x
CCc1ccc(NC(=O)c2noc3c2CCC3)cc1	1µM*	12.6µM*	-19.7%	0.675µM*	0.562µM*	0.82µM*
CN(C)S(=O)(=O)c1ccc(-c2csc(N/N=C/c3ccco3)n2)cc1	-30.7%	x	x	-57.1%	-34.1%	-16.7%
Cc1cc(O)c(C(=O)c2cnc3c(c2)COc2ccccc2-3)cc1Cl	x	2.0%	x	-10.4%	x	x
CN(C)c1ncc2ncc(=O)n(C)c2n1	x	-0.1%	-2.2%	x	x	x
CC(=O)Nc1cccc(NC(=O)Nc2ccc(C(C)=O)cc2)c1	23.8%	19.0%	1.5%	10.7µM*	11.1%	u
COc1ccc(/C=N/NC(=O)c2cccc([N+](=O)[O-])c2)cc1O	-2.7%	-0.3%	-3.9%	21.3µM*	-3.6%	5.2%
S=c1nc(COc2ccccc2)[nH]c2ccccc12	u	x	x	23.9µM*	u	15.5%
Cc1ccc(C)c(NC(=O)/C(C#N)=C/c2ccc(C(C)C)cc2)c1	x	-15.1%	x	5.1%	x	x

Screening data: PubChem BioAssay, National Center for Advancing Translational Sciences (NCATS)
